This passage reports binding signal results from article PMC7819943, “Rice protein-binding microarrays: a tool to detect cis-acting elements near promoter regions in rice”.

Over roughly 68,000 sequences, “fluorescence intensity (a.u.)” has its median near 9,100; the highest 2% begin near 16,000. The sample holds the highest values, similar sequences and a random draw of the others, so the mix is not that of the screen.

Chain of OsWRKY34 (Q0JBA9 entry or part of it): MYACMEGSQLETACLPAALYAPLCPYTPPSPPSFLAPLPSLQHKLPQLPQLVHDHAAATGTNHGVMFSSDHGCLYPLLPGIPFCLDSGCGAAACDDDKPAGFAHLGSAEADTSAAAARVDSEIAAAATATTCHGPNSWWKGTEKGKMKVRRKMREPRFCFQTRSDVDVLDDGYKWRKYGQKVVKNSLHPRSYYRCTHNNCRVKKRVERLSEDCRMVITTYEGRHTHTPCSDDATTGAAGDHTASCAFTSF

The target of this test is OsWRKY34 (Oryza sativa, UniProt Q0JBA9 1-250). The experiment in a line: protein-binding microarray (RPBM); PBS, 2% BSA, 51.3 ng/ul salmon testes DNA, 50 uM zinc acetate, 200 nM TF, 25 C, 1 h; high values mean tight binding. The following applies: protein: recombinant; tags: N-terminal polyhistidine and DsRed monomer fusion (pET32a); label: CyDye5-dUTP incorporated in the synthesized complementary strand; 3' TTTTT single-stranded linker to array surface; dsDNA, one strand shown. The method, boiled down:
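Polyhistidine-tagged DsRed fusions of transcription factors, joined at the N-terminus, were expressed in E. coli BL21-CodonPlus and isolated on Ni–NTA. They were incubated at 200 nM for 1 h at 25 °C on a custom Agilent array, double-stranded and BSA-blocked, in PBS with 2% BSA, salmon testes DNA and 50 µM zinc acetate. The binding signal is per-feature fluorescence intensity (arbitrary units) read on an Axon 4000B scanner after washing.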
For the sequence “CGCTGCTTCTGATCATCTCCCGTTCTTGCATTCTTCTTCTCGGAGTCACCTAGTGCAG”, the binding signal was 19400 fluorescence intensity (a.u.).

With “TGTGGATGGCGTGGATAAGTTGACAGTTGAAAATACAAAACGGAGTCACCTAGTGCAG”, the binding signal was 9130 fluorescence intensity (a.u.).

As to “GCATTTCGTGTTCCCTTTTTGCCTTTTTTTCCCCTTTTCTCGGAGTCACCTAGTGCAG”, the binding signal was 10300 fluorescence intensity (a.u.).

For the sequence “TGCCAATGCCAGGGTTTTCGTCGGTTTTACATAAATTAACCGGAGTCACCTAGTGCAG”, the binding signal was 8500 fluorescence intensity (a.u.).

In the case of “AATCCCAAGCTAGGTGTTGACCATGGGTCAACAATCTCCCCGGAGTCACCTAGTGCAG”, the binding signal was 9470 fluorescence intensity (a.u.).

In the case of “TCCTCTTCGCCGGCTGCCGCTCCTCTCCCCGCTCGTCTTTCGGAGTCACCTAGTGCAG”, the binding signal is 9440 fluorescence intensity (a.u.).

On to “AAGGGTGGGCGTGATGGAGTTTGGATGGGCCCTGCGACGGCGGAGTCACCTAGTGCAG”, for which the binding signal is 9160 fluorescence intensity (a.u.).

As for “TCTTCTTCCATGGTCTTTTCTAGATAAGGCTCTCTAATGTCGGAGTCACCTAGTGCAG”, the binding signal was 8620 fluorescence intensity (a.u.).

Take “TCGCAGCAGCTGTTTTACCGGCTAGTTTTTTGCACACATCCGGAGTCACCTAGTGCAG”: the binding signal was 8600 fluorescence intensity (a.u.).

As for “TAATACTCCTACTATGGACTTGTTCTCCGTGTTGCTTATTCGGAGTCACCTAGTGCAG”, the binding signal is 10200 fluorescence intensity (a.u.).

In the case of “TTTTTTTTTCTTTTGGGGCGGAAGGAGTAGTATGGAGTTTCGGAGTCACCTAGTGCAG”, the binding signal was 12300 fluorescence intensity (a.u.).

Turning to “CTCTCCCGGTCGCGCCGCCATCTCCTCTCCCAATCGCGCGCGGAGTCACCTAGTGCAG”, the binding signal was 8860 fluorescence intensity (a.u.).

On to “ATATTTCTATGATTCTATCCCCTCCAGATTTATCGGCGCCCGGAGTCACCTAGTGCAG”, for which the binding signal was 8310 fluorescence intensity (a.u.).

As for “TATGCATACTTTTTTATCACTGTAGTTACTAGCTAAGATCCGGAGTCACCTAGTGCAG”, the binding signal was 9000 fluorescence intensity (a.u.).

Turning to “CGCCGAGGGGAGGGGAGGGGAGGTTGCCATTGTTGTCCATCGGAGTCACCTAGTGCAG”, the binding signal is 22000 fluorescence intensity (a.u.).

With “GCTTCGGCTCGGGGTGGGTTGGGTTGGGTTGGGTTCGATGCGGAGTCACCTAGTGCAG”, the binding signal was 32400 fluorescence intensity (a.u.).

On to “GGCAACCACCTCAATTATTATTCCATTCCCTACCACCACTCGGAGTCACCTAGTGCAG”, for which the binding signal is 9980 fluorescence intensity (a.u.).

Regarding “TACCTCCGTTTTCTAATAGATGACGCCGTTGACTTTTTCTCGGAGTCACCTAGTGCAG”, the binding signal is 20700 fluorescence intensity (a.u.).

On to “GATTTCTTTGTTGATTTTATTGGTTTTCTCCTAATCTTGCCGGAGTCACCTAGTGCAG”, for which the binding signal is 8820 fluorescence intensity (a.u.).

For the sequence “GGTGGTTTGAATTTGGTGTGGCGTTTTTCTTGGGCAGGGGCGGAGTCACCTAGTGCAG”, the binding signal was 21500 fluorescence intensity (a.u.).

“TGTGGGTATGGGGATGATTTTGTACCCGTGATAGGTGTGGCGGAGTCACCTAGTGCAG”: the binding signal was 13100 fluorescence intensity (a.u.).

As for “ACTCTATTTAGATATTTTCCCACGCATCCGTCTCCTCCTCCGGAGTCACCTAGTGCAG”, the binding signal is 9420 fluorescence intensity (a.u.).

Regarding “TAGATTCTCTTTCTATTTTCTTTCCACTTAGCTTAGATATCGGAGTCACCTAGTGCAG”, the binding signal is 9100 fluorescence intensity (a.u.).

Regarding “CACCGTTGATTTTTTAGCACATGTTTGACCGTTCGTCTTACGGAGTCACCTAGTGCAG”, the binding signal is 12900 fluorescence intensity (a.u.).

For the sequence “CCGCACCTCTCTCTACACGCACGCGTCTCTCCCATCTCCCCGGAGTCACCTAGTGCAG”, the binding signal is 9030 fluorescence intensity (a.u.).

Regarding “GAGTTATCCTCACCACCCACCGCTCGTCGCCTCCACTCCGCGGAGTCACCTAGTGCAG”, the binding signal was 8120 fluorescence intensity (a.u.).

Regarding “AACTTCTTGCATGTGCCTTTTTTATCATCTGCATATATTTCGGAGTCACCTAGTGCAG”, the binding signal is 10300 fluorescence intensity (a.u.).

Turning to “CCTCCCTCACCGTCTTCCGCCTCGCCATCTCCAGCTCCGACGGAGTCACCTAGTGCAG”, the binding signal was 10100 fluorescence intensity (a.u.).

Regarding “GGGTGGGGAGGTGGTGGTCGTCGGGCAGGTGGGGAGGATGCGGAGTCACCTAGTGCAG”, the binding signal is 23900 fluorescence intensity (a.u.).

Regarding “TGGTTCGCTCGGTGGGTGGTGGTGGTTCTGTGAGCCCGCGCGGAGTCACCTAGTGCAG”, the binding signal is 18400 fluorescence intensity (a.u.).

Take “TTTCTTCGTCCTCTTGGTTTCCCTTTCAATTCATTCATTTCGGAGTCACCTAGTGCAG”: the binding signal was 8460 fluorescence intensity (a.u.).

In the case of “ACTTAATCCATTTTCTTTTCTTCTCCTATTTTTCCATCAACGGAGTCACCTAGTGCAG”, the binding signal was 9970 fluorescence intensity (a.u.).

As for “AGTAGGTTGTTGGTTTTGTACCTTTGGGCTCTTTGCCTTTCGGAGTCACCTAGTGCAG”, the binding signal was 10900 fluorescence intensity (a.u.).

For “ATTGTATTTCTATATGGACTCTGCTTTTTATTTTTCTCCGCGGAGTCACCTAGTGCAG”, the binding signal was 8930 fluorescence intensity (a.u.).

Consider “GGTGACCATTCCTAGTTTCCTACCCCTCATGTTTTTCTTTCGGAGTCACCTAGTGCAG”, for which the binding signal is 17000 fluorescence intensity (a.u.).

As to “TACCCCTCCGTTTCATATGATAAGTTGTTTGACTTTTTTTCGGAGTCACCTAGTGCAG”, the binding signal is 14300 fluorescence intensity (a.u.).

Regarding “GAGGGCAAGGGCGGCGGGTCTAACACAACACAATAAGAGTCGGAGTCACCTAGTGCAG”, the binding signal was 9470 fluorescence intensity (a.u.).

For “ACCTAGATCCACCTCGTTAGTTTATTTTGTGAGAGTGCTCCGGAGTCACCTAGTGCAG”, the binding signal was 9140 fluorescence intensity (a.u.).

Consider “AATGGTCAAACGTTGGATAAAAAGTCAACGGCGTCATACACGGAGTCACCTAGTGCAG”, for which the binding signal was 14700 fluorescence intensity (a.u.).

As for “CACTATTCCTTTCCGGATTGCTTCTGCGTTCTACTTGATGCGGAGTCACCTAGTGCAG”, the binding signal is 11000 fluorescence intensity (a.u.).

Turning to “TTATGCATCGATATATACCACATGTCAACCGATGAATTCACGGAGTCACCTAGTGCAG”, the binding signal was 9490 fluorescence intensity (a.u.).

As to “CAATTTGGCATTTGGCATTTGCTAGTCTATAGTAGCAAATCGGAGTCACCTAGTGCAG”, the binding signal was 8130 fluorescence intensity (a.u.).
